From PubChem BioAssay AID1159580 (chemical genetic matrix, 2015)
“And” between values parts separate entries of the source, which are not always exact repeats. Equal values may be shown once. About 2,000 (36%) of roughly 5,500 compounds were called active. Roughly 18% stayed inconclusive and do not appear here. Rule as the data show it: active = normalized growth mostly below about 0.91 (no sharp cut-off); inconclusive = no clear call, values can overlap the other calls; inactive = mostly above about 0.92. Some of the results follow.

Assay: chemical genetic growth profiling, strain panel (AID 1159580);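 also: tested at 20 µM; growth read once vehicle control cultures reached saturation at 30 °C; 1 = growth at the plate median or of vehicle wells; lower values mean less growth of the strain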
Details: S. cerevisiae deletion strains, growth OD

Measured: normalized growth

COc1ccc(Cl)cc1C(=O)NCCc1ccc(S(=O)(=O)NC(=O)NC2CCCCC2)cc1
inactive: locus YAL013W, strain DEP1, stronger effect = lower value 0.982 | locus YAL021C, strain ccr4, stronger effect = lower value 1.01 | locus YAL026C, strain drs2, stronger effect = lower value 1 | locus YAL030W, strain snc1, stronger effect = lower value 1 | locus YAL040C, strain CLN3, stronger effect = lower value 0.984 | locus YBL061C, strain skt5, stronger effect = lower value 1 | locus YBR009C, strain hhf1, stronger effect = lower value 0.993 | locus YBR021W, strain FUR4, stronger effect = lower value 1.03 | locus YBR023C, strain chs3, stronger effect = lower value 1 | locus YBR171W, strain sec66, stronger effect = lower value 1.01 | locus YBR229C, strain ROT2, stronger effect = lower value 0.956 | locus YBR231C, strain swc5, stronger effect = lower value 0.997 | locus YBR279W, strain paf1, stronger effect = lower value 1.01 | locus YCL011C, strain gbp2, stronger effect = lower value 1.01 | locus YCL016C, strain dcc1, stronger effect = lower value 0.992 | locus YCL029C, strain bik1, stronger effect = lower value 0.99 | locus YCL061C, strain MRC1 (second series), stronger effect = lower value 1 | locus YCL061C, strain MRC1, stronger effect = lower value 1 | locus YCL069W, strain vba3, stronger effect = lower value 1 | locus YCR088W, strain abp1, stronger effect = lower value 1.01 | locus YDL005C, strain med2, stronger effect = lower value 1.01 | locus YDL035C, strain GPR1, stronger effect = lower value 0.973 | locus YDL040C, strain nat1, stronger effect = lower value 1 | locus YDL074C, strain BRE1, stronger effect = lower value 0.909 | locus YDL101C, strain DUN1, stronger effect = lower value 0.978 | locus YDL134C, strain PPH21, stronger effect = lower value 0.976 | locus YDL185W, strain tfp1, stronger effect = lower value 0.959 | locus YDL192W, strain arf1, stronger effect = lower value 0.997 | locus YDR001C, strain nth1, stronger effect = lower value 1 | locus YDR069C, strain doa4, stronger effect = lower value 1.01 | locus YDR101C, strain arx1, stronger effect = lower value 1.01 | locus YDR137W, strain rgp1, stronger effect = lower value 0.973 | locus YDR150W, strain NUM1, stronger effect = lower value 0.971 | locus YDR159W, strain sac3, stronger effect = lower value 1.01 | locus YDR162C, strain NBP2, stronger effect = lower value 0.903 | locus YDR195W, strain ref2 0.927 | locus YDR297W, strain sur2, stronger effect = lower value 1 | locus YDR318W, strain mcm21, stronger effect = lower value 1.02 | locus YDR334W, strain swr1, stronger effect = lower value 0.993 | locus YDR335W, strain msn5, stronger effect = lower value 1.01 | locus YDR363W, strain ESC2, stronger effect = lower value 0.968 | locus YDR388W, stronger effect = lower value 0.995 | locus YDR392W, strain spt3, stronger effect = lower value 0.918 | locus YDR502C, strain sam2, stronger effect = lower value 0.989 | locus YEL003W, strain gim4, stronger effect = lower value 0.997 | locus YEL037C, strain rad23, stronger effect = lower value 1 | locus YEL061C, strain CIN8 (second series), stronger effect = lower value 0.996 | locus YEL061C, strain CIN8, stronger effect = lower value 0.984 | locus YER002W, strain NOP16, stronger effect = lower value 1.02 | locus YER015W, strain faa2, stronger effect = lower value 1 | locus YER016W, strain bim1, stronger effect = lower value 1 | locus YER110C, stronger effect = lower value 0.999 | locus YER111C, strain swi4, stronger effect = lower value 1 | locus YER155C, strain BEM2 (second series), stronger effect = lower value 0.996 | locus YER155C, strain BEM2, stronger effect = lower value 0.994 | locus YER167W, strain BCK2, stronger effect = lower value 1.01 | locus YFR010W, strain ubp6, stronger effect = lower value 1.01 | locus YGL078C, strain dbp3, stronger effect = lower value 0.979 | locus YGL086W, strain mad1, stronger effect = lower value 1.02 | locus YGL167C, strain pmr1, stronger effect = lower value 1 | locus YGL173C, strain kem1, stronger effect = lower value 1 | locus YGL227W, strain vid30, stronger effect = lower value 0.998 | locus YGL240W, strain doc1, stronger effect = lower value 0.994 | locus YGL248W, strain PDE1, stronger effect = lower value 0.973 | locus YGL253W, strain hxk2, stronger effect = lower value 1 | locus YGR078C, strain PAC10, stronger effect = lower value 0.958 | locus YGR135W, strain pre9, stronger effect = lower value 0.979 | locus YGR229C, strain SMI1, stronger effect = lower value 0.954 and 0.937 | locus YGR252W, strain gcn5, stronger effect = lower value 1.12 | locus YHR013C, strain ard1, stronger effect = lower value 0.969 | locus YHR027C, strain rpn1, stronger effect = lower value 1.01 | locus YHR030C, strain SLT2, stronger effect = lower value 1 and 0.996 | locus YHR079C, strain IRE1 (second series), stronger effect = lower value 1.01 | locus YHR079C, strain IRE1, stronger effect = lower value 0.993 | locus YHR094C, strain hxt1, stronger effect = lower value 0.996 | locus YHR129C, strain ARP1, stronger effect = lower value 0.993 | locus YHR142W, strain chs7, stronger effect = lower value 1.01 | locus YHR200W, strain rpn10, stronger effect = lower value 1.01 | locus YIL066C, strain RNR3, stronger effect = lower value 0.962 | locus YIL073C, strain SPO22, stronger effect = lower value 1.06 | locus YIL125W, strain kgd1, stronger effect = lower value 0.998 | locus YIR030C, strain dcg1, stronger effect = lower value 1.01 | locus YJL092W, strain hpr5, stronger effect = lower value 1 | locus YJL095W, strain BCK1 (second series), stronger effect = lower value 0.997 | locus YJL095W, strain BCK1, stronger effect = lower value 0.963 and 0.978 | locus YJL115W, strain asf1, stronger effect = lower value 1 | locus YJL129C, strain trk1, stronger effect = lower value 0.994 | locus YJL134W, strain LCB3, stronger effect = lower value 0.993 | locus YJL154C, strain vps35, stronger effect = lower value 0.996 | locus YJL164C, strain tpk1, stronger effect = lower value 0.995 | locus YJL166W, strain qcr8, stronger effect = lower value 1.01 | locus YJL168C, strain set2, stronger effect = lower value 0.998 | locus YJL187C, strain SWE1 (second series), stronger effect = lower value 0.943 | locus YJL187C, strain SWE1, stronger effect = lower value 1.01 | locus YJR043C, strain POL32, stronger effect = lower value 1.03 | locus YJR066W, strain TOR1, stronger effect = lower value 0.934
